From PubChem
AMA1-RON2 inh = AMA1-RON2 (P. falciparum) interaction inhibition. actives 0.2% (n = 360,000). Potency, µM (titrated, usually from 58.2 µM), for the others: top-dose activity change, negative = inhibition, actives largely listed as inhibitors. AlphaScreen AMA1-biotinylated RON2 peptide binding. AID 720542;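 note: 0% = vehicle wells and -100% = peptide control; nearly all actives have a fitted effect of over 45% in size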
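AMA1 (3D7) with his tag at 25 nM final met compounds first, then biotinylated RON2 peptide at 25 nM; detection used donor plus acceptor beads, 10 µg/mL apiece, read by AlphaScreen after 30 min at room temperature.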
Pf growth 48h = inhibits P. falciparum growth in the first generation, 48 h; P. falciparum luciferase growth in erythrocytes, 48 h; Potency, µM (titrated, usually from 28.7 µM), for inactives: at the top dose activity change, negative = inhibition, most hits filed as inhibitors; actives 5.9% (n = 310,000); note: % is set by controls: 0 for no effect and ±100 for the full control effect
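Luciferase-expressing P. falciparum in infected erythrocytes (2% hematocrit, 0.1% parasitemia final) in RPMI 1640/0.5% Albumax were exposed to compound for 48 hours at 37 C, 5% CO2; growth read as luminescence.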
SARS PLP yeast = blocks SARS-CoV papain-like protease in a yeast assay | S. cerevisiae expressing SARS-CoV PLpro, growth rescue | Potency, µM (doses to about 32.9 µM), for the others: at the top dose activity, positive = growth rescue, hits mostly activators | actives 0.19% (n = 330,000); calls by dose curve; note: 0% is about no effect; nearly all actives have a fitted effect of over 55% in size
Pf growth 96h = P. falciparum growth inhibition at 96 hours | AID 504834 | Potency, µM (doses to about 28.7 µM), inactives show at the top dose activity change, negative = inhibition, actives largely listed as inhibitors | P. falciparum luciferase reporter growth, 96 h | actives 6.9% (n = 320,000); note: % is set by controls: 0 for no effect and ±100 for the full control effect
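Plates of compound plus infected erythrocytes (2% hematocrit, 0.05% parasitemia final) incubate 96 hours, 37 C, 5% CO2. Detection reagent added; reduced luminescence from the parasites' luciferase reporter flags inhibition.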
The depositor's hits bear a star; u = inconclusive; x = no result shown; [ ] = remark or other dose. Sampled rows, rich in hits. Any-hit rate of the full collection: about 9.4%. Unless noted, calls come from the whole dose curve; as a rule, active = well fitted curve in the direction sought with a large enough effect; inconclusive = small, poorly fitted or top-dose-only effect, or another doubt; inactive = no such curve, though single readings can be large; an effect the other way counts as inactive or inconclusive. Potency is the fitted concentration of half-maximal effect.

SMILES | AMA1-RON2 inh | Pf growth 48h | SARS PLP yeast | Pf growth 96h
CC(OC(=O)c1cc(O)c2ccccc2c1O)C(=O)Nc1ccc(C(N)=O)cc1 (stereo unspecified) | -16.9% | u | 3.8% | 11.7µM*
Cc1nc2c(sc3nc(N4CCOCC4)c4c(c32)CC(C)(C)OC4)c(-c2ccccc2)c1C(=O)O | -5.3% | 15.5% | 0.5% | u
COC(CN(C)C(=O)c1ccc2c(c1)NC(=O)c1ccccc1S2)OC | -1.2% | 1.47µM* | -0.5% | 10.1%
Cc1ccccc1NC(=O)C1Cc2ccccc2CN1C(=O)c1ccco1 (stereo unspecified) | 4.0% | -21.9% | -4.3% | -27.0%
C=CCN(CC=C)S(=O)(=O)c1ccc(NC(=S)NC(=O)c2ccco2)cc1 | 8.4% | u | -3.7% | x
O=[N+]([O-])c1ccc(NC(=S)NCCc2ccccc2)cc1 | 4.9% | u | -81.2% | -1.5%
CCOC1=C2[C@H](c3ccccc3)N(S(=O)(=O)c3ccc(C)cc3)C(C(C)(C)C)[C@H]2C(C#N)(C#N)C(C#N)(C#N)C1 (stereo partly specified) | 17.0% | x | x | x
COc1ccccc1CNC(=O)C(=O)Nc1nccs1 | 6.7% | 1.5% | -0.4% | 24.8%
CC(C)(C)N(Cc1ccccc1)C(=O)COC(=O)[C@@H]1CCCN1C(=O)c1cccs1 | 1.6% | -0.4% | -4.4% | u
COc1ccc(NC(=O)CSc2ccc(-c3ccco3)nn2)cc1 | -8.1% | 10.7% | -8.4% | -10.6%
Cc1cc(NCCN2CCOCC2)c2ccc3ccccc3c2n1 | 0.0% | u | -0.3% | 1.9%
COc1cc(CN2CCCC(CO)(Cc3ccccc3)C2)ccc1O (stereo unspecified) | -16.5% | 16.4% | -2.5% | 10.4µM*
S=C(NCCc1ccccc1)N1CCN(C(c2ccccc2)c2ccccc2)CC1 | -21.4% | 9.28µM* | -5.9% | u
COc1ccccc1NS(=O)(=O)c1cc(C(=O)N2CCCCCCC2)ccc1C | 16.1% | -22.1% | -1.9% | u
COc1cc(C(CCN2CCOCC2)c2c(OC)cc(OC)c3c(C)cc(=O)oc23)cc(OC)c1OC (stereo unspecified) | -1.1% | 13.1µM* | -4.0% | u
Cc1ccccc1NC(=S)N(Cc1ccccc1)Cc1cccnc1 | -3.5% | u | 1.4% | -5.0%
Cc1ccccc1NC(=S)N(Cc1cccnc1)Cc1ccco1 | 2.6% | u | 21.2% | 1.85µM*
COCCOC(=O)C1=C(C)N=C2SCCC(=O)N2C1/C=C/c1ccccc1 (stereo unspecified) | 0.0% | u | 0.5% | -25.7%
CCOc1cc(/C=C2\COc3ccccc3C2=O)cc(Br)c1OCC(=O)N(C)C | -13.4% | u | -58.8% | 10.4µM*
O=C(c1cnn2c1NC(c1ccc(Br)cc1)CC2C(F)(F)F)N1CCN(C23CC4CC(CC(C4)C2)C3)CC1 (stereo unspecified) | 0.3% | 3.7µM* | -37.7% | 8.28µM*
CC(C)(C)CC(=O)Nc1cc2c3c(c1)CCC(=O)N3CCC2 | 9.9% | -6.8% | 11.2% | 25.8%
Cn1cc(C(=O)NCc2cccnc2)c(=O)c2cc(S(=O)(=O)N3CCCCCC3)ccc21 | x | 2.2% | 2.8% | 6.57µM*
Cc1cccc(C)c1NC(=O)c1cc(-c2ccccn2)nc2ccccc12 | 14.5% | -26.1% | 2.7% | u
O=C(NCc1ccccc1)C1CCCN(S(=O)(=O)c2ccc(F)cc2)C1 (stereo unspecified) | 21.5% | -4.0% | 21.3% | 11.7µM*
CCOc1ccc(C(=O)COC(=O)C2CCN(c3ccc(C(F)(F)F)cn3)CC2)cc1 | 7.2% | -18.7% | -0.7% | -13.9%
SMILES | AMA1-RON2 inh | Pf growth 48h | SARS PLP yeast | Pf growth 96h
COc1ccc2cc(CN(CC3COCCO3)S(=O)(=O)c3ccccc3)c(=O)[nH]c2c1 (stereo unspecified) | 0.0% | -15.8% | -11.2% | 13.0%[5.75 µM]
CCOC(=O)c1c(NC(=O)C2C3C=CC(C3)C2C(=O)O)sc2c1CCC(C)C2 (stereo unspecified) | -13.7% | -1.2% | 6.5% | u
O=C(CN(CCN1CCOCC1)C(=O)Cn1nnc(-c2ccc(F)cc2)n1)NC1CCCCC1 | 5.7% | x | -1.0% | 6.57µM*
CCOc1cc(/C=C2\C(=N)N3N=C(CC)SC3=NC2=O)ccc1OCCOc1ccc(NC(C)=O)cc1 | 19.7% | u | 1.3% | 2.62µM*
COCc1c(C(=O)N(C)Cc2ccccc2N2CCCC2)oc2ccccc12 | u | u | 2.1% | 9.28µM*
Cc1ccc(Cl)cc1NC(=O)COC(=O)C12CC3CC(CC(C3)C1)C2 | -12.6% | 3.7µM* | -31.1% | 7.38µM*
CCOC(=O)CNc1nc(Cl)nc(NC(C)(C)C)n1 | 1.0% | 1.8% | -6.0% | 13.1µM*
O=C(NC1CCN(C(=O)Nc2cccc(F)c2)CC1)c1ccco1 | 0.0% | -2.6% | 1.5% | 3.2%
O=C1CS/C(=N/N=C\c2ccn[nH]2)N1 | 73.8% | -21.7% | 1.9% | 1.85µM*
Cc1cc(N/N=C/c2c[nH]c3ccccc23)c2ccccc2n1 | 0.3% | 33.1% | -0.1% | 28.5%
CCCn1c(CN2CCN(C(=O)OCC)CC2)nc2c1c(=O)n(C)c(=O)n2C | 1.0% | 52.2% | 1.5% | 4.5%
Cc1cccc(C)c1-n1nnnc1C1(Nc2ccccc2)CCCCC1 | -14.4% | x | -38.2% | u
C=CCNC(=O)CN1CCC(O)(c2ccccc2)CC1 | -2.0% | 27.8% | 0.9% | u
COc1ccc(S(=O)(=O)N2CCN(C(=O)COc3ccccc3)CC2)cc1 | -2.5% | -12.3% | -0.2% | 7.38µM*
Cc1c(OCC(=O)N2CCC(C(N)=O)CC2)ccc2c1oc(=O)c1ccccc12 | 2.3% | 6.0% | 0.0% | u
COc1ccc2c(c1)N(C)/C(=C/c1cccc[n+]1C)S2 | -7.7% | 0.37µM* | -3.9% | u
COc1ccc(CNc2nc(NCc3ccc(OC)c(OC)c3)n(C(=O)c3cccs3)n2)cc1OC | u | u | -5.2% | 7.38µM*
CCOCCCNC(=O)C(NC(=O)c1ccc(NC(C)=O)cc1)c1ccc(C)cc1 (stereo unspecified) | 20.9% | -3.4% | 2.9% | 41.4%
COc1ccc(N(C(=O)CNC(=O)c2ccco2)C(C(=O)NCC2CCCO2)c2ccc(OC)c(OC)c2)cc1 (stereo unspecified) | -1.8% | -30.3% | 1.9% | -10.2%
COc1ccc(S(=O)(=O)NCCSC(C)(C)C)cc1 | -1.8% | x | 4.3% | u
COc1ccc(-n2ccc(-c3nn(-c4cccc(C(F)(F)F)c4)ccc3=O)n2)cc1 | 1.6% | 7.38µM* | 4.3% | 3.29µM*
CN1CCN(c2nc(-c3ccccc3)nc(-c3ccc(F)cc3)c2C#N)CC1 | u | u | -0.2% | u
